Assay outcomes: PubChem BioAssay, National Center for Advancing Translational Sciences (NCATS)
MARV entry inh – qHTS for inhibitors of binding or entry into cells for Marburg Virus. Marburg virus pseudotyped entry inhibition, cell reporter. Potency, µM (highest dose often 37.8 µM), most hits filed as inhibitors. 300,000 tested, 1.8% active; calls by dose curve; tested in HEK293 cells
FMDV inh – High Throughput Screening for Foot and Mouth Disease Virus Antivirals; FMDV antiviral cell-based qHTS; Potency, µM (series often up to 57.9 µM), usual class: inhibitors; 410,000 tested, 1.2% active; calls by dose curve; tested in HEK293T cells; further: read-out not given here; nearly all actives have a fitted effect of over 45% in size
HCMV inh – qHTS Assay for inhibitors of the human cytomegalovirus (HCMV); HFF cells, HCMV-luciferase reporter, 72 h; active compounds read low; activity change, negative = inhibition, % at 57.5 µM; 410,000 tested, 4.5% active; AID 1259415, 2018; in the data active means activity change below about -60%; inconclusive means no clear call, values can overlap the other calls; inactive means above about -39%
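After 16 h attachment at 37C, HFF cells received test compound and HCMV-luciferase (1 PFU/cell); reporter luminescence read 72 h later, data normalized against buffer-only and known inhibitor Salinomycin.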
Lassa entry inh – qHTS for Inhibitors of binding or entry into cells for Lassa Virus. Lassa virus pseudotype entry inhibition, cell reporter. Potency, µM (top dose mostly 37.9 µM), usual class: inhibitors. 300,000 tested, 1.2% active; calls by dose curve; tested in HEK293 cells; further: nearly all actives have a fitted effect of over 50% in size
Of the large screens only hits and unclear results are named; the others gave an inactive call. Most compounds without a hit are left out; they make up all but 6.2% or so of the library.

CCOc1ccc(C(=O)Nc2cc(-c3nc4cc(OC)ccc4o3)ccc2C)cc1[N+](=O)[O-]	MARV entry inh inconclusive
O=C(Nc1ccc(-c2csc(Nc3cccc(C(F)(F)F)c3)n2)cc1)c1cc([N+](=O)[O-])cc(C(F)(F)F)c1	FMDV inh inconclusive, HCMV inh -78.3 (no result: MARV entry inh, Lassa entry inh)
COc1ccc(C2C(C(=O)Nc3cc(OC)c(OC)c(OC)c3)c3ccccc3C(=O)N2C)cc1 (stereo not drawn)	MARV entry inh inconclusive, HCMV inh -66, Lassa entry inh inconclusive
Cc1onc(-c2c(F)cccc2Cl)c1-c1ncc(-c2ccc(Cl)cc2)o1	HCMV inh -76.0 (no result: MARV entry inh, FMDV inh, Lassa entry inh)
NC(=O)CC(NC(=O)c1ccccc1)c1ccc(N2CCN(c3ccccc3)CC2)c([N+](=O)[O-])c1 (stereo not drawn)	FMDV inh inconclusive, HCMV inh -66 (no result: MARV entry inh, Lassa entry inh)
CCOC(=O)[C@]12Cc3cc(C)ccc3[C@H]1N(C)C(=O)c1ccccc12	none (no result: MARV entry inh, Lassa entry inh)
COc1ccc(S(=O)(=O)n2cnc3cc(C)c(C)cc32)cc1	none
CCCC(=O)Nn1cnc2c(c1=O)C1(CCCC1)Cc1ccccc1-2	none
CC(=O)Nc1ccc(S(=O)(=O)NCCSCc2ccc(Cl)cc2Cl)cc1	MARV entry inh inconclusive, HCMV inh -67, Lassa entry inh inconclusive
CCCC12C(=O)C(C)(C(c3ccccc3)=C1c1ccccc1)C1C(=O)N(c3ccc(C)cc3)C(=O)C12 (stereo not drawn)	MARV entry inh inconclusive, FMDV inh inconclusive, HCMV inh -86.6, Lassa entry inh inconclusive
Cc1oc(-c2ccc(Cl)cc2)nc1CN1CCC(C(=O)NCCCN2CCN(c3cccc(Cl)c3)CC2)CC1	MARV entry inh inconclusive, FMDV inh 25.1µM, HCMV inh inconclusive, Lassa entry inh inconclusive
CCN(CC)CCCNc1nc2ccccc2c2nc(-c3ccncc3)nn12	MARV entry inh 7.9µM, HCMV inh inconclusive, Lassa entry inh inconclusive
O=C(CN1C(=O)NC(Cc2c[nH]c3ccccc23)C1=O)Nc1cccc(S(=O)(=O)N2CCCC2)c1 (stereo not drawn)	FMDV inh inconclusive
CCCCN(C(=O)CNC(=O)c1cccs1)C(C(=O)NC1CCCC1)c1ccncc1 (stereo not drawn)	HCMV inh inconclusive
COC(=O)c1ccc(COc2ccccc2/C=C(\C#N)C(=O)Nc2c(C)cc(C)cc2C)cc1	MARV entry inh inconclusive, FMDV inh inconclusive, HCMV inh -93.4, Lassa entry inh inconclusive
CCCNC(=O)COC(=O)c1ccc(OCC(=O)Nc2ccccc2OC)c(OC)c1	none
COc1ccc(C2CC(=O)Oc3c(C(CCN4CCCCC4)c4ccc(N(C)C)cc4)c(OC)cc(OC)c32)cc1 (stereo not drawn)	HCMV inh -60.4 (no result: MARV entry inh, Lassa entry inh)
COc1ccc(NC(=O)CSc2nccn2-c2ccccc2)cc1	none
Cc1cc2c(cc1Cl)N(C(=O)Nc1ccnc3ccccc13)CC2	MARV entry inh inconclusive (no result: FMDV inh, HCMV inh)
COc1ccc(-c2cn[nH]c2-c2ccc(OC)cc2O)cc1	HCMV inh -64.8, Lassa entry inh inconclusive
CCN1CCN(Cc2ccc(NC(=O)c3cc(NC(=O)c4cc(-c5ccc(OC)cc5)n[nH]4)cc(OC)c3)cc2C(F)(F)F)CC1	none (no result: MARV entry inh, Lassa entry inh)
CCOc1cc(CNc2ccc(Br)cc2)cc(Br)c1OCC(=O)NC(C)(C)C	FMDV inh inconclusive, HCMV inh inconclusive
Cc1cc(C)cc(-n2ncc3c2CCCC3NC(=O)c2cc(C)n(C)n2)c1 (stereo not drawn)	none (no result: MARV entry inh, Lassa entry inh)
CC(C)COc1ccc(C(=O)Nc2sc3c(c2C(=O)O)CC(C)(C)OC3)cc1	MARV entry inh 1.3µM, HCMV inh inconclusive, Lassa entry inh inconclusive
Cc1nnc(SCCN2CCOCC2)n1C	MARV entry inh inconclusive
CC(=O)Nc1ccc(OCC(O)Cn2c3ccccc3c3ccccc32)cc1 (stereo not drawn)	MARV entry inh inconclusive
CCCCCN(CCCCC)C(=O)C(CCC(=O)O)NC(=O)c1ccc(Cl)c(Cl)c1 (stereo not drawn)	MARV entry inh inconclusive, HCMV inh -61
Clc1cccc(-c2nc(-c3ccccn3)no2)c1	MARV entry inh inconclusive, FMDV inh inconclusive, Lassa entry inh 1.8µM
Cc1cccc(C)c1-c1ccc(CN2C(CC(C)C)C(=O)N(Cc3cn(CC4CCCCC4)nn3)CCS2(=O)=O)cc1 (stereo not drawn)	HCMV inh -100.3 (no result: MARV entry inh, Lassa entry inh)
CCc1cc(C(=O)NNC(=S)NC(C)c2ccccc2)cs1 (stereo not drawn)	HCMV inh -73
CCOP(=O)(OCC)C(CC)N1CCOCC1 (stereo not drawn)	none
COc1ccccc1OCC(=O)N/N=C/c1c(O)ccc2ccccc12	HCMV inh -109 (no result: MARV entry inh, FMDV inh, Lassa entry inh)
CCc1ccc(NC(=O)CCS(=O)(=O)c2ccc(Br)cc2)cc1	HCMV inh -62 (no result: MARV entry inh, Lassa entry inh)
Cc1ccc(C(=O)N2CCC(C(=O)c3ccc(F)cc3)CC2)cc1	none (no result: MARV entry inh, Lassa entry inh)
Cc1cccc(CN(C)C)c1CC(O)(c1ccccc1)c1ccccc1	none
CCn1c(=O)cc(OCC(=O)Nc2ccc(C)cn2)c2ccccc21	HCMV inh -61
CNC(=O)c1c(C)[nH]c(=S)c(C#N)c1-c1ccco1	none (no result: MARV entry inh, Lassa entry inh)
COc1ccccc1C(CNC(=O)C(CCSC)NC(=O)c1ccccc1Cl)N1CCCC1 (stereo not drawn)	MARV entry inh 2.82µM
COC(=O)c1c(NC(=O)/C=C/C(=O)O)sc(C)c1-c1ccc(C)cc1	MARV entry inh inconclusive, Lassa entry inh inconclusive
CC1=NN(C(C#N)c2ccc(F)cc2)C(C)(C)C1 (stereo not drawn)	none
OC(CN1CCOCC1)Cn1cnc2ccccc21 (stereo not drawn)	MARV entry inh inconclusive
O=C(Cc1ccc(Cl)cc1)Nc1ccc2oc(-c3ccc(F)cc3)nc2c1	none (no result: MARV entry inh)
CN=c1scc(C)n1/N=C/c1ccc(O)cc1O	MARV entry inh inconclusive, FMDV inh inconclusive, Lassa entry inh inconclusive
COc1ccc([C@@H]2CC(=O)c3c(O)cc(O[C@@H]4OC(CO[C@@H]5OC(C)[C@H](O)[C@@H](O)[C@H]5O)[C@@H](O)[C@H](O)[C@H]4O)cc3O2)cc1O (stereo partly drawn)	none (no result: MARV entry inh, Lassa entry inh)
CC(C)c1ccc(S(=O)(=O)N2CCCCC2)cc1	none (no result: MARV entry inh, Lassa entry inh)
NC(=O)c1ccc(Nc2nc(C(N)COCc3ccccc3)cs2)cc1 (stereo not drawn)	none (no result: MARV entry inh, Lassa entry inh)
COc1ccc(/C=N/NC(=O)c2cccnc2)cc1CSc1nc2ccccc2s1	FMDV inh 35µM, HCMV inh inconclusive
Cc1sc2ncnc(N3CCOCC3)c2c1C	FMDV inh inconclusive, HCMV inh -66.0
O=C(NCC1CC1)Nc1cccc(Cl)c1	none (no result: MARV entry inh, Lassa entry inh)
C/C(=N\NC(=S)NC1CCCCC1)c1c(F)cccc1F	MARV entry inh inconclusive, HCMV inh -79.5, Lassa entry inh inconclusive
CCOc1ccc(NS(=O)(=O)c2cc(NC(=O)c3cccc(C)c3)ccc2Cl)cc1	MARV entry inh inconclusive, HCMV inh inconclusive, Lassa entry inh 15.8µM
O=C(CN1C(=O)COc2ccc(Cl)cc21)Nc1nccs1	MARV entry inh inconclusive
COC(=O)CN(c1ccc2c(c1)OCCO2)S(=O)(=O)c1ccccc1	none
N#CC(C#N)=C1c2cc(S(N)(=O)=O)ccc2-c2ccc(S(N)(=O)=O)cc21	FMDV inh 25µM (no result: MARV entry inh, Lassa entry inh)
CCN(C(=O)COC(=O)c1cc2c(s1)CCCC2)c1c(N)n(Cc2ccccc2)c(=O)[nH]c1=O	none
COc1ccc(Cl)cc1-c1noc([C@@H]2O[C@H](CO)[C@H](O)[C@H](O)[C@H]2O)n1	HCMV inh -72.9 (no result: MARV entry inh, Lassa entry inh)
